# This is a sample that favours compounds with a hit; in the whole collection about 11% have one here.
# HPGD block = inhibitors of human 15-hydroxyprostaglandin dehydrogenase (HPGD); P15428; actives 4.3% (n = 150,000); purified HPGD, NADH fluorescence kinetic, PGE2 substrate; Potency, µM, without a hit: top-dose activity change, negative = inhibition, most hits filed as inhibitors; further: potency means the concentration at half of the fitted maximal effect
# Target sequence (P15428 whole entry, looked up): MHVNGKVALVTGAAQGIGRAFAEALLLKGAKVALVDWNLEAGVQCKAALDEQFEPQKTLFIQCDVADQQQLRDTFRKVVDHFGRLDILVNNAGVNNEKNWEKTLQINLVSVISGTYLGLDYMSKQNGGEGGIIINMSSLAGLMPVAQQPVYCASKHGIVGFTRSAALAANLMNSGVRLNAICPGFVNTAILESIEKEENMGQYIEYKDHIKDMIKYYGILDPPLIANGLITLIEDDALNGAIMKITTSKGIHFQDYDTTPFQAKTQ
#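 NADH formation kinetics: reaction with 30 uM PGE2 and 1 mM NAD+ (final), 20 nM enzyme, Tris-HCl pH 8 with Tween 20, after 15 min compound preincubation at room temperature. Fluorescence change, last versus first of five reads.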
# IMPase Li inh = membrane-permeable IMPase blocker, potentiated with lithium; actives 0.35% (n = 210,000); Potency, µM (highest dose often 59.4 µM), inactives show at the top dose activity, negative = IMPase inhibition, actives largely listed as inhibitors; CHO-M1 cells, IP1 TR-FRET (IP-One), carbachol + lithium; active means well fitted inhibition curve with a large enough effect; inconclusive means small, poorly fitted or top-dose-only effect; inactive means no such curve, though single readings can be large or run the other way;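 further: IP1 builds up when IMPase is blocked and the TR-FRET signal falls; potency means the concentration at half of the fitted maximal effect; plate controls were basal vehicle for no effect and high inhibitor control for full effect; nearly all actives have a fitted effect of over 50% in size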
#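 CHO cells stably expressing M1 receptor (2000/well, cultured 16–30 h) treated 30 min at 37C with compound plus low lithium. Cytosolic IP1 by TR-FRET (665/620 ratio and 620 channel) after 10 min lysis; AC50 by Hill fit.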
# IMPase cell inh = membrane-permeable compound that blocks inositol monophosphatase | CHO-M1 cells, IP1 accumulation, HTRF TR-FRET ratio | inhibition (IP1 accumulation), % at 46.1 µM | 120,000 tested, under 10 active | AID 901; active means well fitted curve in the direction sought with a large enough effect in the signal ratio, not every such curve was filed as active; inconclusive means small, poorly fitted or top-dose-only effect, or a change in a side signal; inactive means no such curve, though single readings can be large or run the other way; the % refers to the signal ratio;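 further: cells stimulated with carbachol in lithium chloride buffer; plate controls were DMSO basal wells for no effect and reference inhibitor wells for full effect; higher means more IMPase inhibition seen as more IP1 and lower FRET ratio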
#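 Seeded CHO-M1 cells were dosed with compound at up to 46 uM, stimulated with carbachol for 30 min, then lysed in IP-One detection reagents. Higher IP1 lowers the TR-FRET signal.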
# PNC assembly inh = blocks assembly of the perinucleolar compartment | PC3M PTB-GFP, PNC prevalence imaging, 16 h; active compounds read low | activity change (PNC), negative = inhibition, % at 10 µM | actives 3.1% (n = 140,000);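 active means readout at or below -70, meaning at least 70% loss of cells showing the perinucleolar compartment, a nuclear body marking cancer cells; inconclusive means readout between -30 and a set limit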;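 further: plate controls were DMSO wells for no effect and camptothecin positive control wells for full effect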
#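 Compounds are pinned in duplicate onto adhered PC3M cells stably expressing GFP-tagged PTB and incubated 16 h at 37 C. Cells are then fixed, nuclei stained with Hoechst, and PNC-positive cells counted.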
# ALDH1A1 inh = inhibitors of human aldehyde dehydrogenase 1A1. P00352. Purified ALDH1A1, NADH fluorescence, propionaldehyde substrate. Potency, µM (doses to about 75.3 µM), inactives show at the highest dose activity, negative = inhibition, hits mostly inhibitors. actives 7.3% (n = 220,000). AID 1030;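 further: potency means the concentration at half of the fitted maximal effect; plate controls were no enzyme wells and a reference inhibitor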
# Target sequence (P00352 whole entry, looked up): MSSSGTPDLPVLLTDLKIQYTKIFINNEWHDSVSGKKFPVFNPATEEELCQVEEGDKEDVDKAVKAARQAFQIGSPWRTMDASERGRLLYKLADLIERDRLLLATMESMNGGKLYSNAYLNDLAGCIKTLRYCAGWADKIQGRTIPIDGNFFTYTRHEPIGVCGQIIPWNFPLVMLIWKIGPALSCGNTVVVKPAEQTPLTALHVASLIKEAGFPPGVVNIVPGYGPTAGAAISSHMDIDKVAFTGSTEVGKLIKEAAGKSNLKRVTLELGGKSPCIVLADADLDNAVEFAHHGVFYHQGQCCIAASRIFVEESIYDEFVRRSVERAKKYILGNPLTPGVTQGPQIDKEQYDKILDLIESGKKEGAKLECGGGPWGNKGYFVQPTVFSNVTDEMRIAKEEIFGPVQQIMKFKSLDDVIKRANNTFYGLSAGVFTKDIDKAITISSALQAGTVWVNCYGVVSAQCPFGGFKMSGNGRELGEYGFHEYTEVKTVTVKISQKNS
# Active calls of the source: *; u = inconclusive; x = not tested or not shown; [ ] = another dose, or the depositor's remark. Unless noted, the call rests on the fitted dose curve; in most records, active means well fitted inhibition curve with a large enough effect (not every such curve was filed as active); inconclusive means small, poorly fitted or top-dose-only effect, or another doubt; inactive means no such curve, though single readings can be large or run the other way. Unless noted, on the % scale 0 is the no-effect control and ±100 the full control effect.
SMILES,HPGD block,IMPase Li inh,IMPase cell inh,PNC assembly inh,ALDH1A1 inh
CCOC(=O)C1=C(c2ccccc2)N2CCS(=O)(=O)N=C2S1,-6.5%,18.6%[38.3 µM],-2.9,-83.3*,7.1%
COC(=O)CN1C(=O)C(O)(CC(=O)c2ccc(Cl)cc2)c2ccccc21 (stereo not given),-10.1%,6.2%[38.3 µM],6.7,u,0.224µM*
O=C(CSc1nc2ccccc2c2nc3ccccc3n12)NCc1ccco1,u,-14.3%,7.5,-83.2*,u
Cn1c(=O)cnc2cnc(OCc3ccccc3)nc21,x,-4.7%,x,x,u
CC(NC(=O)c1ccc(CS(=O)(=O)c2ccc(Cl)cc2)o1)c1ccc2c(c1)OCCO2 (stereo not given),-8.8%,35.2%[38.3 µM],-6.6,-1.1,u
COc1cccc2cc(C(N)=O)/c(=N/NC(=O)COc3ccc(Cl)cc3)oc12,-4.3%,2.4%,-18.5,-9.9,3.9%
COc1ccc(C(=O)Nc2ccccc2C(=O)O)cc1Cl,-16.0%,5.3%,x,-24.9,u
Oc1c(C(c2ccc(Cl)cc2)N2CCCC2)cc(Cl)c2cccnc12 (stereo not given),x,3.9%,x,x,14.1µM*
O=C(Nc1ccccc1)N1N=C(c2cccs2)CC1c1cccs1 (stereo not given),u,13.0%,x,-101.7*,u
Cc1ccc(-n2c(-c3ccccc3)n[nH]c2=S)cc1,u,-15.2%,-13.6,-4.6,31.6µM*
Cc1cccc(N(Cc2cc3ccccc3[nH]c2=O)S(C)(=O)=O)c1,x,-3.2%,x,x,23.8µM*
C#CC(N)CCC(=O)O (stereo not given),-6.5%,-6.6%,x,x,11.9%
CCOC(=O)CSc1nc2cc(C(=O)N3CCC(C(N)=O)CC3)ccc2c(=O)n1-c1ccccc1,-27.1%,2.8%[38.3 µM],5.7,-13.0,1.9%
Cc1c(C(=O)Nc2ccccc2N2CCOCC2)sc2nc3n(c(=O)c12)CCC3,-27.3%,-1.9%[38.3 µM],-6.5,-126.9*,9.3%
CCC[C@@H]1C[C@@]1(CCC)[C@@H](NP(=O)(c1ccccc1)c1ccccc1)c1ccc(C(=O)OC)cc1,-14.9%,19.2%,x,36.1,5.8%
Cc1[nH]c2ccccc2c1N=Nc1ccc(F)cc1,x,-0.4%,x,x,2.9%
Cc1ccc(NC(=O)C(=O)NCc2ccncc2)cc1,x,-0.6%,x,x,-9.2%
Cc1ccc2nc(C)c(C(=O)NN=C3CCN(C)CC3)n2c1,x,0.5%,x,x,7.94µM*
CCOC(=O)N1CCC(NC(=O)C2CCN(C(=O)N3CC(C)Oc4ccccc43)CC2)CC1 (stereo not given),-7.9%,1.2%[38.3 µM],-1.3,-2.1,u
C=CCn1nnc2sc3c(c2c1=O)CCC(C)C3 (stereo not given),-18.7%,14.9%[38.3 µM],-3.2,22.8,17.8µM*
CCOC(=O)c1ccc(NC(=O)N2CCN(Cc3ccccc3)CC2)cc1,x,-14.5%,x,x,-12.3%
CCC(=O)N1CCN(c2ccccc2NC(=O)Cc2ccc(Cl)cc2)CC1,-11.7%,22.5%[38.3 µM],18.2,u,-5.8%
O=C(c1ccncc1)N1CCC[C@@]2(CCN(c3cccc(-c4ccccc4)c3)C2)C1,-12.7%,35.3%,x,x,u
CCOC(=O)N1CCN(C(=O)c2ccc(OC(C)=O)cc2)CC1,x,-8.1%,x,x,-3.3%
CCOc1ccc(C2C(C#N)=C(N)Oc3cc(C)oc(=O)c32)cc1 (stereo not given),x,-1.9%,x,x,8.91µM*
SMILES,HPGD block,IMPase Li inh,IMPase cell inh,PNC assembly inh,ALDH1A1 inh
CCOC(=O)c1c(C)cc(O)c(C=O)c1O,-9.8%,4.7%,x,x,-13.5%
COC(=O)c1ccc2c(=O)n(-c3ccccc3)c(SCN3C(=O)c4ccccc4C3=O)nc2c1,-11.5%,-22.2%,x,u,12.6µM*
Clc1ccc(Cl)c(-c2nn3c(COc4ccccc4)nnc3s2)c1,10µM*,46.3%[38.3 µM],4.3,-1.9,3.55µM*
Cc1cccc(C)c1NC(=O)Cn1cc(C(=O)C2CC2)c2ccccc21,x,x,9.4,x,x
O=C(NCC1CCCO1)c1nn2c(c1Cl)NC(c1ccc(F)cc1)CC2C(F)(F)F (stereo not given),-15.1%,-7.1%[38.3 µM],-1.3,45.4,2.1%
CC1(C)CCC2(C(=O)O)CC[C@]3(C)C(=CCC4[C@]5(C)CCC(O)C(C)(C)C5C(O)C[C@]43C)C2C1 (stereo not given in full),u,1.5%,x,x,u
O=C1COc2ccc(C(=O)CSc3nnnn3-c3ccccc3)cc2N1,-18.9%,-7.6%[38.3 µM],-7.1,u,5.01µM*
CCOc1nc(-c2ccccc2)ccc1-c1noc(-c2ccco2)n1,u,5.4%,-7.3,-100.0*,11.3%
S=c1[nH]nc(C2CCCCC2)n1Cc1ccccc1,x,-1.2%,x,x,u
O=c1c2ccccc2nc(COc2ccccc2)n1/N=C/c1ccco1,-2.3%,12.0%[38.3 µM],0.7,39.6,u
CCN(CC)c1ccc(S(=O)(=O)N(CC)CC)cc1NC(=O)c1cccnc1,x,6.3%,x,x,u
CN(Cc1ccccc1)C1CC(=O)N(c2ccc(C(=O)O)cc2)C1=O (stereo not given),-6.1%,-1.1%[38.3 µM],-5.1,-2.3,28.2µM*
CN/N=C(\Cc1nc2ccccc2[nH]1)c1ccc([N+](=O)[O-])cc1,x,5.7%,x,x,20µM*
O=C(O)c1cccc(-n2cccc2/C=C2\NC(=O)N(Cc3ccc(F)cc3)C2=O)c1,x,1.2%,x,x,-11.7%
Cc1ccccc1S(=O)(=O)Cc1ccc(C(=O)NC(C)c2ccc3c(c2)OCCO3)o1 (stereo not given),-19.9%,0.2%[38.3 µM],10.0,0.9,14.1µM*
CCOc1ccc(C(=O)CCN2CCCCC2)cc1,u,15.9%[38.3 µM],-0.1,-126.9*,0.0158µM*
CCOc1cc2[nH]c(=S)n(CCCC(=O)NCc3ccco3)c(=O)c2cc1OCC,-24.0%,14.1µM*,-1.5,14.7,2.4%
O=C(NNC(=O)c1ccccc1Cl)c1cccs1,-8.3%,0.2%,-3.6,262.1,0.4%
CC(C)OC(=O)CSc1nnc(SCc2cccc3ccccc23)s1,-13.5%,-0.6%[38.3 µM],6.1,24.9,u
CC1CCCN(c2ccc([N+](=O)[O-])cc2C(=O)c2ccccc2)C1 (stereo not given),-11.3%,10.0%,x,-99.6*,u
FC(F)(F)c1ccc(-c2noc(-c3ccccc3)c2I)cc1,-0.6%,15.2%,x,x,2.4%
CCOc1cc(C)c(Cl)cc1S(=O)(=O)n1cnc2ccccc21,-0.5%,31.5%[38.3 µM],7.5,-107.4*,-2.3%
C=CCN1C(=O)N/C(=C/c2ccc(C)o2)C1=O,-18.9%,3.1%,x,u,7.94µM*
Cc1ccc(CNC(=O)CCCn2c(=O)c3ccccc3n(Cc3ccccc3C)c2=O)cc1,x,x,-4.6,x,x
O=C(c1ccccc1)N1CCN(C(=O)c2ccc3c(c2)OCCO3)CC1,x,7.1%,x,x,u
SMILES,HPGD block,IMPase Li inh,IMPase cell inh,PNC assembly inh,ALDH1A1 inh
CCN(CC)CCCCCOc1ccccc1OC,-8.0%,14.7%[38.3 µM],-0.3,-16.7,0.0282µM*
O=C(c1ccc2ccccc2n1)N1CCN(c2ccccc2O)CC1,-23.2%,2.1%[38.3 µM],-3.0,-95.7*,u
Cn1c(O)c(N=N/C(=N/c2ccccn2)c2ccccn2)c2cc(Br)ccc21,22.4µM*,x,x,x,14.1µM*
COC(=O)c1c(NC(=S)Nc2ccc(CC(=O)O)cc2)sc(C)c1C,-26.2%,u,x,-3.0,25.1µM*
Cc1ccc(CCNC(=O)CN(C)S(=O)(=O)c2ccc3c(c2)c(=O)n(C)c(=O)n3C)cc1,-15.1%,-20.6%[38.3 µM],5.1,0.8,12.6µM*
COC(=O)c1c(C)[nH]c(O)c1C=Nc1ccc(C(C)C)cc1,25.1µM*,6.8%[38.3 µM],-5.2,47.0,u
